# High-throughput results (PubChem)
# NR3A LBD binder: binders of NR3A ligand-binding domain, primary screen, biophysical, differential scanning fluorimetry, uHTS. Glutamate receptor ionotropic, NMDA 3A (GRIN3A) ligand-binding domain. NR3A LBD differential scanning fluorimetry, Tm shift; 0% = protein alone, 100% = glycine-bound protein. Tm shift relative to glycine control, % at 25 µM. 340,000 tested, 2.5% active;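 active = melting temperature shift of at least 10% of the positive control shift, at one fixed dose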
# dFosB activator: activators of delta FosB homodimer, primary screen, biochemical, fluorescence polarization, TAMRA-CDK5 oligo, single point; 340,000 tested, 0.99% active; purified delta FosB; percent of positive-control signal above neutral wells; Protein FosB (Mus musculus), P13346; activation, % at 25 µM;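 active = mean activation above about 17%, with every replicate also reaching it, limit read from the data, passing the limit was not always enough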
# ZTA DNA inh: blocks Epstein-Barr virus ZTA, an EBNA-1 counter-screen; P03206; 320,000 tested, 0.15% active; ZTA-DNA binding, fluorescence polarization; inhibition, % at 11 µM; in the data active = inhibition above about 33%
# Rpn11 inh: Rpn11 (PSMD14) deubiquitinase inhibitors, primary screen, biochemical, fluorescence polarization, uHTS. 26S proteasome non-ATPase regulatory subunit 14 (Homo sapiens), O00487. inhibition, % at 20 µM. 360,000 tested, 0.59% active. human 26S proteasome, Ub4-pepOG fluorescence polarization; 20S core pre-blocked with epoxomicin;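 active = inhibition at 20 µM, scaled to each plate's controls, above about 33%, limit read from the data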
# EBNA-1 inhibitor: EBNA-1 DNA-binding inhibitors, primary screen, biochemical, fluorescence polarization. inhibition, % at 14.8 µM. 300,000 tested, 0.34% active; in the data active = inhibition above about 28%
# TPT1 inhibitor: Candida albicans TPT1 enzyme inhibitors, primary screen, biochemical, fluorescence polarization. tRNA 2'-phosphotransferase TPT1 (Candida albicans SC5314). recombinant caTPT1, FP RNA substrate dephosphorylation. inhibition, % at 5 µM. 300,000 tested, 0.81% active;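 active = inhibition above the mean of all tested compounds plus 3 SD, set per screening campaign, cut at about 24% in these data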;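 note: plate controls were DMSO alone for no effect and ferristatin control at 100 nM for full effect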
# caTPT1 confirm: Candida albicans TPT1 inhibitors, confirmation, biochemical, fluorescence polarization, triplicate; shares compounds with TPT1 inhibitor; recombinant caTPT1, RNase T1 coupled; inhibition, % at 5 µM; 2,400 tested, 74% active; AID 2149, 2009;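 active = inhibition above the primary screen limit, the mean inhibition of all tested compounds plus 3 SD, cut at about 25% in these data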
# RNase T1 counter: RNase T1 inhibitors, counter-screen for TPT1 inhibitor project, biochemical, fluorescence polarization. shares compounds with TPT1 inhibitor. RNase T1 cleavage, 1536-well. inhibition, % at 5 µM. 2,400 tested, 83% active;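 active = inhibition above the solvent-only control well mean plus 3 SD, limit set per screening run, cut at about 23% in these data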;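 note: plate controls were DMSO wells with enzyme for no effect and wells without RNase T1 for full effect; inhibitors block cleavage so intact labeled substrate keeps polarization high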
# Rpn11 confirm: Rpn11 (PSMD14) deubiquitinase inhibitors, confirmation, biochemical, fluorescence polarization, single concentration. shares compounds with Rpn11 inh. purified human 26S proteasome, Ub4-pepOG fluorescence polarization; proteasome pretreated with epoxomicin. inhibition, % at 20 µM. 1,900 tested, 29% active
# MMP-2 counter: MMP-2 enzyme inhibition, confirmation, counter-screen for RPN11 inhibitor project, biochemical, fluorescence, single concentration; inhibition, % at 20 µM; 1,900 tested, 4% active; AID 602330, 2012; recombinant MMP-2, FRET peptide cleavage fluorescence; shares compounds with Rpn11 inh;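 note: human MMP-2 activated beforehand with APMA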
# Thrombin FP: bovine thrombin protease inhibition, confirmation, counter-screen for Rpn11 inhibitor project, biochemical, fluorescence polarization, single concentration | 1,900 tested, 13% active | AID 602333, 2012 | inhibition, % at 20 µM | bovine thrombin cleavage of Ub4-pepOG | shares compounds with Rpn11 inh;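 active = mean inhibition at least 40% at 20 µM, or signal 3 deviations below plate average, so some actives read negative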;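 note: plate controls were thrombin with DMSO for no effect and buffer wells lacking thrombin for full effect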
# Target sequence (P00735 whole entry, looked up): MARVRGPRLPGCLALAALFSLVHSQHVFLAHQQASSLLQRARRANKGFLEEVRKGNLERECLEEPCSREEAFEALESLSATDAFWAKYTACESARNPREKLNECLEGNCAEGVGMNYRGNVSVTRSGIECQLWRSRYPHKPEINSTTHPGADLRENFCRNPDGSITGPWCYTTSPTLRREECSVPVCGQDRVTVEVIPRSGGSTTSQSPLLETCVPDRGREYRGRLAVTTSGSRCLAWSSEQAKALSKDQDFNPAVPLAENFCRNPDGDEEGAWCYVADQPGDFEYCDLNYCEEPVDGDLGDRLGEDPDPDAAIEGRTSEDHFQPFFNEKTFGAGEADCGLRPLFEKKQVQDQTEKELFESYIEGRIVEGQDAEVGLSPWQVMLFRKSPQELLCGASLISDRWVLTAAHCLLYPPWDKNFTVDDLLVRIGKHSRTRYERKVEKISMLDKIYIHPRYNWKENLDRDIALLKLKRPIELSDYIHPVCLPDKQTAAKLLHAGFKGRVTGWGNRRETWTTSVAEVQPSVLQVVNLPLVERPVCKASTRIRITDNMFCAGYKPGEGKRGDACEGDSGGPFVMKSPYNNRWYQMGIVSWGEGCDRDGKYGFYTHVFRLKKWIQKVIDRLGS
# * = called active by the depositor; / = no result shown; + = active, no number. Hits are enriched below; roughly 4.5% of the tested compounds scored in any of these assays. Cut-off read from the data, not from the text of the source, unless noted: active = inhibition above about 40%; inactive = the rest.
SMILES,NR3A LBD binder,dFosB activator,ZTA DNA inh,Rpn11 inh,EBNA-1 inhibitor,TPT1 inhibitor,caTPT1 confirm,RNase T1 counter,Rpn11 confirm,MMP-2 counter,Thrombin FP
CC[n+]1c(/C=C/Nc2ccccc2)oc2ccc(OC)cc21,-1,-17,0,57*,-2,86*,95*,101*,45*,-26,32
COc1ccc(/C(C)=N/NC(=O)c2nnn(-c3nonc3N)c2-c2cccs2)cc1,0,0,5,0,5,-1,/,/,/,/,/
O=C(Nc1nccs1)c1ccc(-c2ccc([N+](=O)[O-])cc2)o1,-3,2,1,73*,3,37*,34*,48*,-14,-4,+
COC(=O)c1sc2nc(CSc3ccc(Br)cc3)[nH]c(=O)c2c1C,10,5,-20,76*,-3,35*,26*,36*,50*,-20,-2
Cc1noc(C)c1C(=O)OCC(=O)NC1CCCCC1C (stereo unspecified),-2,-1,/,3,/,/,/,/,/,/,/
CCOc1cc(/C=C2\SC(=S)N(Nc3ccccc3)C2=O)ccc1O,5,6,0,82*,-12,34*,37*,50*,72*,24,79*
Cc1cc(C(=O)O)ccc1-n1c(C)cc(C=C2C(=O)c3ccccc3C2=O)c1C,4,-6,9,44*,-1,59*,51*,63*,15,-4,-2
Oc1ccc(/C=N/Nc2ccnc3cc(Cl)ccc23)c(O)c1O,18*,19*,-8,41*,-2,33*,14,20,10,10,3
COc1ccc(/C=C2\SC(=S)N(C(C(=O)O)c3ccccc3)C2=O)c(OC)c1 (stereo unspecified),2,-8,23,41*,11,27*,40*,53*,18,-24,21
COc1cc(/C=C2\SC(=S)N(C(Cc3ccccc3)C(=O)O)C2=O)ccc1O (stereo unspecified),-1,18*,14,103*,-4,33*,37*,49*,62*,-17,79*
C[C@]12CCC[C@H](O1)c1c(cc3c(c1O)C(=O)c1c(O)cc(O)cc1C3=O)O2,7,-22,-6,52*,7,80*,89*,99*,47*,-14,-10
CCOC(=O)c1c(NC(=O)c2ccco2)n(C2CCCCC2)c2nc3ccccc3nc12,0,-4,15,45*,1,31*,28*,39*,28,10,21
Cc1c(C(=O)O)cccc1-n1c(C)cc(/C=N/Nc2ccc([N+](=O)[O-])cn2)c1C,-2,-22,0,56*,-7,28*,47*,57*,23,-51,-3
CCCc1nc2ccccc2c(C(=O)OCC(=O)Nc2cccc(S(=O)(=O)N3CCOCC3)c2)c1CC,8,-9,-19,7,-7,0,/,/,/,/,/
C[C@@H]1CN([C@@H](C)CO)C(=O)CCCn2nncc2CO[C@H]1CN(C)C(=O)OCc1ccccc1,/,/,/,-7,/,/,/,/,/,/,/
CCOCCCNc1nc2c(C)cccn2c(=O)c1/C=C1\SC(=S)N(CC(C)C)C1=O,2,1,-23,75*,-8,52*,76*,95*,91*,60*,72*
O=C(NN1C(=O)/C(=C\c2ccc(O)c([N+](=O)[O-])c2)SC1=S)c1ccccc1Cl,1,-6,12,52*,-8,49*,53*,63*,70*,11,53*
O=C(NCc1cccnc1)c1csc([C@@H]2C[C@H](O)[C@@H](CO)O2)n1,/,/,/,-2,/,/,/,/,/,/,/
COc1cccc(-n2nnc3c(=O)n(CC(=O)Nc4cc(C)on4)cnc32)c1,1,-2,10,-1,8,4,/,/,/,/,/
Cc1onc(-c2ccccc2)c1C(=O)NCc1ccccc1F,-2,5,-1,-7,1,1,/,/,/,/,/
CSc1ccc(S(=O)(=O)N2CCC(C(=O)Nc3ccc(NC(C)=O)cc3)CC2)cc1,2,-2,-6,5,1,-5,/,/,/,/,/
COC(=O)c1cc(S(=O)(=O)N2CCC(c3cc(OC)ccc3OC)C2)c[nH]1 (stereo unspecified),3,-8,9,2,1,2,/,/,/,/,/
O=C(N/N=C/c1ccncc1)/C(=C/c1ccccc1)NC(=O)c1ccccc1,-1,-6,9,3,9,-1,/,/,/,/,/
O=[N+]([O-])c1ccc(N/N=C/c2cccc(O)c2)cc1,26*,1,17,46*,13,45*,55*,66*,19,25,11
CCn1c(SCC(=O)NC2CC2)nnc1-c1csc(C)c1,-1,6,3,-7,2,-1,/,/,/,/,/
O=C(N/N=C/c1cccnc1)c1ccc([N+](=O)[O-])cc1,-1,-8,19,1,9,-3,/,/,/,/,/
COc1ccccc1NC(=O)C(C)Sc1nc(-c2ccccc2)cn1N (stereo unspecified),-2,-8,-3,-7,/,/,/,/,/,/,/
